Test results: PubChem BioAssay (NCATS)
Results filed as inconclusive are left out. Activity calls are given as the source filed them. Calls come from the whole dose curve; as a rule, active = well fitted curve in the direction sought with a large enough effect; inconclusive = small, poorly fitted or top-dose-only effect, or another doubt; inactive = no such curve, though single readings can be large; an effect the other way counts as inactive or inconclusive.

What was measured:
[1] = molecular target: Rap guanine nucleotide exchange factor 3 (Homo sapiens) (UniProt O95398); assay: Confirmatory qHTS for antagonist of cAMP-regulated guanine nucleotide exchange factor 3 (EPAC1) (AID 1645880); note: nearly all actives have a fitted effect of over 55% in size; note: potency is the fitted concentration of half-maximal effect
Method in brief: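 Released BODIPY-GDP fluoresces less than Rap1-bound BODIPY-GDP; the signal is followed at 480/540 nm at 5-min intervals over 30 min, after 5 min at room temperature. Reactions contain 100 nM EPAC1, 250 nM RAP1B-BODIPY-GDP and 50 uM GDP; results are normalized to ATA and DMSO.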

[2] = molecular target: Rap guanine nucleotide exchange factor 3 (Homo sapiens) (UniProt O95398); assay: Confirmatory qHTS for agonist of cAMP-regulated guanine nucleotide exchange factor 3 (EPAC1) (AID 1645881); note: nearly all actives have a fitted effect of over 75% in size; note: potency is the fitted concentration of half-maximal effect;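 for activation: EPAC1 catalysed release of BODIPY-GDP from Rap1B seen as fluorescence loss; 100% = effect of cAMP agonist control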
[3] = molecular target: Rap guanine nucleotide exchange factor 4 (Homo sapiens) (UniProt Q8WZA2); assay: Confirmatory qHTS for agonist of cAMP-regulated guanine nucleotide exchange factor 4 (EPAC2) (AID 1645884);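 note: nucleotide exchange releases bodipy-GDP from Rap1 and this lowers its fluorescence; nearly all actives have a fitted effect of over 65% in size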; note: potency is the fitted concentration of half-maximal effect; for activation: % is set by controls: 0 for no effect and ±100 for the full control effect
[4] = molecular target: Rap guanine nucleotide exchange factor 4 (Homo sapiens) (UniProt Q8WZA2); assay: Confirmatory qHTS for antagonist of cAMP-regulated guanine nucleotide exchange factor 4 (EPAC2) (AID 1645885); note: nearly all actives have a fitted effect of over 25% in size; note: potency is the fitted concentration of half-maximal effect; for activity change, negative = inhibition: % is set by controls: 0 for no effect and ±100 for the full control effect
[5] = molecular target: Rap guanine nucleotide exchange factor 3 (Homo sapiens) (UniProt O95398); assay: Counterscreen qHTS for antagonist of cAMP-regulated guanine nucleotide exchange factor 3 (EPAC1) (AID 1645888); note: % of control where 0% means no effect
Method in brief: (§1)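 Rap1B–BODIPY-GDP (250 nM) with 50 uM GDP; compounds pin-transferred to 9.74 nM–152 uM final (activator) or from 7.32 nM upwards (inhibitor). Fluorescence Ex/Em 480/540 nm read at 5 and 30 min, then after adding cAMP or buffer, at room temperature.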

[6] = molecular target: Rap guanine nucleotide exchange factor 3 (Homo sapiens) (UniProt O95398); assay: Counterscreen qHTS for agonist of cAMP-regulated guanine nucleotide exchange factor 3 (EPAC1) (AID 1645889); note: nearly all actives have a fitted effect of over 40% in size; note: potency is the fitted concentration of half-maximal effect; for activation: % of control where 0% means no effect
Method in brief: as §1

Sequence of Rap guanine nucleotide exchange factor 3 (Homo sapiens) (O95398 whole entry, looked up): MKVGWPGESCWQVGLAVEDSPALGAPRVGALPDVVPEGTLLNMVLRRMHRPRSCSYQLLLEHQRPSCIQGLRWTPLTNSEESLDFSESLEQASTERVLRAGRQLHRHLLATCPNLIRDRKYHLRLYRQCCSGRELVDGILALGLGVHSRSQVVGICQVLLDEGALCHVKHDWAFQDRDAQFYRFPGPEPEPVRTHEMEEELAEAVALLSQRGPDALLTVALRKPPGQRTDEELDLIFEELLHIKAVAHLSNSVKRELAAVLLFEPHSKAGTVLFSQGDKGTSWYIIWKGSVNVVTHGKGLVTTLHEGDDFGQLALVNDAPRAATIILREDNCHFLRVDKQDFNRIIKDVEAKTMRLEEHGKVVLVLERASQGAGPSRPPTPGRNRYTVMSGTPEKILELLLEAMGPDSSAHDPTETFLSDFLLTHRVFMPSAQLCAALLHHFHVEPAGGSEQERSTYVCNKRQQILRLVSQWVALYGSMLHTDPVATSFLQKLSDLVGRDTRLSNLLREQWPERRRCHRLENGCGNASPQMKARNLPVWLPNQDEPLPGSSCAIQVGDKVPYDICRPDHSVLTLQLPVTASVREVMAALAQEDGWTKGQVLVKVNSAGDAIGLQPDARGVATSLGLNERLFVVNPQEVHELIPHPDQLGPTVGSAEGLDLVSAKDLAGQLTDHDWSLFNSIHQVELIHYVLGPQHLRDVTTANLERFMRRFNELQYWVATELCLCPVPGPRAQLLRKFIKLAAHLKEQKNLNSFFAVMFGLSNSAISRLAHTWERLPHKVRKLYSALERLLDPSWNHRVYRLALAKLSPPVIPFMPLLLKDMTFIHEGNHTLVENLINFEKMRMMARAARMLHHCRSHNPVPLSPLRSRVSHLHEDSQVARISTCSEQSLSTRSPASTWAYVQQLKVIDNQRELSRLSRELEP
Sequence of Rap guanine nucleotide exchange factor 4 (Homo sapiens) (Q8WZA2 whole entry, looked up): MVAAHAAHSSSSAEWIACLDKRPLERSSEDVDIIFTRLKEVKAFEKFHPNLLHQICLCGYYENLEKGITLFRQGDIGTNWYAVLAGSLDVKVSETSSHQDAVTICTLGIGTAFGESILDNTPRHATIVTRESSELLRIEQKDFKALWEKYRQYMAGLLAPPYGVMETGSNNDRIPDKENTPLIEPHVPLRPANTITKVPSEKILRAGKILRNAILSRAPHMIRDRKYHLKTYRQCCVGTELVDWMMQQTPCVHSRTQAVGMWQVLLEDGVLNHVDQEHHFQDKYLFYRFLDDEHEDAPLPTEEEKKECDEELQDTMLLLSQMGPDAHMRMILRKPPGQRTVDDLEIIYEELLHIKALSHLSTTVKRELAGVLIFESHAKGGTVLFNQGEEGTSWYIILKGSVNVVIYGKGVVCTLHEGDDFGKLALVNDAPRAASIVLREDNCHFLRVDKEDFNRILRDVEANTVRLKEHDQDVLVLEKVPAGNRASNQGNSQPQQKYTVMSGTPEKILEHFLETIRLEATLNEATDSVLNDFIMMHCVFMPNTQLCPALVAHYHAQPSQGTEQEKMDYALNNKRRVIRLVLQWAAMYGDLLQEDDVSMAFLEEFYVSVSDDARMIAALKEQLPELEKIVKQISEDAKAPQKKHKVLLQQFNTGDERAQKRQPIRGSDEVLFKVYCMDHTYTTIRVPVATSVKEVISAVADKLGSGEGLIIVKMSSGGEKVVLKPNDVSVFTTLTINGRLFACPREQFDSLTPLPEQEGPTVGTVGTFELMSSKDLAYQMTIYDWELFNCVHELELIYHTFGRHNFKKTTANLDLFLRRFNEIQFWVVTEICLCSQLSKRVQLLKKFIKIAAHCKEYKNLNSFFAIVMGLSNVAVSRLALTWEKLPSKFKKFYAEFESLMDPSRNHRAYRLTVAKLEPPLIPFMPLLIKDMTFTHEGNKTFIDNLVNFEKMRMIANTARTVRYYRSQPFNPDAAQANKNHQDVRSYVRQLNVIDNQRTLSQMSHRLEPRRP

CCCN1C(=O)c2cc(C(=O)Nc3ccccc3CC)ccc2C1O (centres undefined)
inactive: Potency [1] | Potency [2] | Potency [3] | Potency [4] | Potency [5] | Potency [6]

CCO/C(C)=N/Oc1cc(OC)cc(OC)c1
active: Potency [4] 23.9 µM
inactive: Potency [1] | Potency [2] | Potency [3] | Potency [5] | Potency [6]

Cc1ccc2nc(NC(=O)CSc3ncnc4c3oc3ccccc34)sc2c1
inactive: Potency [1] | Potency [2] | Potency [3] | Potency [4] | Potency [5] | Potency [6]

CCN(CC)c1nc(SCC(=O)O)nc(N(CC)CC)n1
active: Potency [4] 12 µM
inactive: Potency [1] | Potency [2] | Potency [3] | Potency [5] | Potency [6]

Cc1ccc(S(=O)(=O)N2[C@@H](c3ccc(Cl)cc3)C(C(=O)O)=CC[C@H]2c2ccc(Cl)c(Cl)c2)cc1
active: Potency [1] 75.7 µM | Potency [4] 47.8 µM
inactive: Potency [2] | Potency [3] | Potency [5] | Potency [6]

O=C(Nc1ccc(Cl)cc1C(=O)O)c1ccc2c(c1)C(=O)N(Cc1ccco1)C2=O
active: Potency [1] 39.8 µM
inactive: Potency [2] | activation [3] -2.6% [at 17.1 µM, percent relative to cAMP agonist control] | Potency [4] | activity change, negative = inhibition [5] -16.1% [at 30.8 µM] | activation [6] 16.2% [at 30.8 µM]

OCC[n+]1ccc(/C=C/c2c[nH]c3ccccc23)cc1
inactive: Potency [1] | Potency [4] | Potency [5]
active: Potency [2] 56.2 µM | Potency [3] 100 µM | Potency [6] 56.2 µM

CCc1nc2c(OCc3ccc(OC(F)F)cc3)cccn2c1N(C)C(=O)c1ccc(OC)cc1
inactive: Potency [1] | Potency [2] | Potency [3] | Potency [4] | Potency [5] | Potency [6]

O=C(COC(=O)Cc1ccc(Cl)cc1)Nc1ccc2[nH]c(=O)[nH]c2c1
inactive: Potency [1] | Potency [2] | activation [3] -3.41% [at 17.1 µM, percent relative to cAMP agonist control] | Potency [4] | activity change, negative = inhibition [5] -14.8% [at 30.8 µM] | activation [6] -0.761% [at 30.8 µM]

CC(C(=O)Nc1ccccc1-c1ccccc1)N1CCN(C(=O)c2ccccc2)CC1 (centres undefined)
inactive: Potency [1] | Potency [2] | activation [3] 12.7% [at 17.1 µM, percent relative to cAMP agonist control] | Potency [4] | activity change, negative = inhibition [5] 16.7% [at 30.8 µM] | activation [6] 29% [at 30.8 µM]

NS(=O)(=O)c1ccc(CCNC(=O)c2ccc3nccnc3c2)cc1
active: Potency [1] 47.8 µM
inactive: Potency [2] | Potency [3] | Potency [4] | Potency [5] | Potency [6]

CC1CCCN(CC(=O)Nc2cc(Cl)ccc2Oc2ccccc2)C1 (centres undefined)
inactive: Potency [1] | Potency [2] | Potency [3] | Potency [4] | Potency [5] | Potency [6]

COC(=O)c1ccc(N2C(=O)CC(N3CCOCC3)C2=O)cc1 (centres undefined)
inactive: Potency [1] | Potency [2] | activation [3] 8.32% [at 17.1 µM, percent relative to cAMP agonist control] | Potency [4] | activity change, negative = inhibition [5] 6.34% [at 30.8 µM] | activation [6] 10.6% [at 30.8 µM]

CC(=O)C1=C(c2ccc(C)cc2)N(C(C)=O)n2c(nnc2C2CCCCC2)S1
inactive: Potency [1] | Potency [2] | Potency [3] | Potency [4] | Potency [5] | Potency [6]

COc1ccccc1NC(=O)COC(=O)c1ccc([N+](=O)[O-])s1
inactive: Potency [2] | Potency [3] | Potency [4] | Potency [5] | Potency [6]
active: Potency [1] 21.3 µM

COc1ccc(C(C#N)=Cc2cccc(OC)c2OC)cc1
inactive: Potency [1] | Potency [2] | Potency [3] | Potency [5] | Potency [6]
active: Potency [4] 16.9 µM

CCS(=O)(=O)N1CCCC(C(=O)NCCCN(C)Cc2ccccc2)C1 (centres undefined)
inactive: Potency [1] | Potency [2] | Potency [3] | Potency [4] | Potency [5] | Potency [6]

COc1ccc(OCC(=O)Nc2ccccc2N2CCCCC2)cc1
inactive: Potency [1] | Potency [2] | activation [3] -5.15% [at 17.1 µM, percent relative to cAMP agonist control] | Potency [4] | activity change, negative = inhibition [5] -4.31% [at 30.8 µM] | activation [6] 2.16% [at 30.8 µM]

O=C(c1ccc(Br)cc1)N(Cc1cccs1)c1ccc(F)cc1
inactive: Potency [1] | Potency [2] | Potency [3] | Potency [4] | Potency [5] | Potency [6]

Cc1ccc2c(c1)c(/C=C/c1cc[n+](C)cc1)c(C)n2C
inactive: Potency [1] | Potency [4] | Potency [5]
active: Potency [2] 100 µM | Potency [3] 100 µM | Potency [6] 8.91 µM

COc1cc(C2c3c(oc4ccccc4c3=O)C(=O)N2c2nc(C)c(C)s2)ccc1O (centres undefined)
inactive: Potency [1] | Potency [2] | Potency [3] | Potency [4] | Potency [5] | Potency [6]

O=C1C=C(N2CCOCC2)c2ccccc2C1=O
active: Potency [1] 39.8 µM
inactive: Potency [2] | activation [3] -3.17% [at 17.1 µM, percent relative to cAMP agonist control] | Potency [4] | activity change, negative = inhibition [5] -11.6% [at 30.8 µM] | activation [6] 26.3% [at 30.8 µM]

NN=C1c2ccccc2C(=O)C1C(=O)C(c1ccccc1)c1ccccc1 (centres undefined)
inactive: Potency [2] | Potency [3] | Potency [4] | Potency [5] | Potency [6]
active: Potency [1] 42.6 µM

COn1c(-c2ccc(Cl)cc2Cl)nc2ncccc21
active: Potency [4] 84.9 µM
inactive: Potency [1] | Potency [2] | Potency [3] | Potency [5] | Potency [6]

COc1ccc(NC(=O)c2ccc(NC3=NC4CS(=O)(=O)CC4S3)cc2)cc1 (centres undefined)
inactive: Potency [1] | Potency [2] | activation [3] 1.91% [at 17.1 µM, percent relative to cAMP agonist control] | Potency [4] | activity change, negative = inhibition [5] -1.99% [at 30.8 µM] | activation [6] 0.693% [at 30.8 µM]

Cc1ccc(NC(=O)N2CCN(c3nnc(C)c4c(C)n(-c5ccc(Cl)cc5)nc34)CC2)c(C)c1
inactive: Potency [1] | Potency [2] | Potency [3] | Potency [4] | Potency [5] | Potency [6]

N#CC1=C(O)C(c2ccccc2)n2c1nc(=O)c1ccccc12 (centres undefined)
inactive: Potency [1] | Potency [2] | activation [3] 0.476% [at 17.1 µM, percent relative to cAMP agonist control] | Potency [4] | activity change, negative = inhibition [5] 1.23% [at 30.8 µM] | activation [6] 1.1% [at 30.8 µM]

COc1cc(OC)nc(Oc2cc(/C=N/O)ccc2OC)n1
inactive: Potency [1] | Potency [2] | activation [3] -0.415% [at 17.1 µM, percent relative to cAMP agonist control] | Potency [4] | activity change, negative = inhibition [5] -10.5% [at 30.8 µM] | activation [6] 1.61% [at 30.8 µM]

CCOCCCn1c(SCC(=O)Nc2ccc(OC)cc2OC)nc2ccccc2c1=O
inactive: Potency [1] | Potency [2] | Potency [3] | outcome [4] inactive [at 12.7 µM] | Potency [5] | Potency [6]

CCc1ccc(/C=C2\SC(=S)N(CCC(=O)Nc3cc(C)on3)C2=O)cc1
inactive: Potency [1] | Potency [2] | Potency [3] | Potency [4] | Potency [5] | Potency [6]

O=C(CSc1nc2c([nH]c3ccccc32)c(=O)n1-c1ccccc1F)Nc1cccc(Cl)c1
inactive: Potency [1] | Potency [2] | Potency [3] | Potency [4] | Potency [5] | Potency [6]

COc1ccc(/C=C(\NC(=O)c2cccs2)C(=O)Nc2ccc(C)cc2)cc1OC
active: Potency [1] 47.8 µM
inactive: Potency [2] | Potency [3] | Potency [4] | Potency [5] | Potency [6]

Oc1ccccc1-c1nc(NCc2ccccc2)c2ccccc2n1
inactive: Potency [1] | Potency [2] | Potency [3] | Potency [4] | Potency [5] | Potency [6]

CCc1nc2c(OCc3ccc(C(=O)OC)cc3)cccn2c1N(C)C(=O)CC(C)C
inactive: Potency [1] | Potency [2] | Potency [3] | Potency [4] | Potency [5] | Potency [6]

O=[N+]([O-])c1cc([N+](=O)[O-])c2nonc2c1Nc1ccc(O)cc1
active: Potency [1] 75.7 µM | Potency [4] 42.6 µM
inactive: Potency [2] | Potency [3] | Potency [5] | Potency [6]

O=C(O)c1ccc(N/N=C/c2ccc3c(c2)OCO3)cc1
inactive: Potency [1] | Potency [2] | Potency [3] | Potency [5] | Potency [6]
active: Potency [4] 33.8 µM

CC(=O)N1CCc2cc(CNC(=O)c3ccccc3Br)ccc21
inactive: Potency [1] | Potency [2] | Potency [3] | Potency [4] | Potency [5] | Potency [6]

S=C(NCCCN1CCOCC1)Nc1cccc(-c2nnc3n2CCCCC3)c1
inactive: Potency [1] | Potency [2] | Potency [3] | Potency [4] | Potency [5] | Potency [6]

Nc1ncnc2nc(Sc3ccc(Cl)cc3)[nH]c12
inactive: Potency [1] | Potency [2] | Potency [3] | Potency [4] | Potency [5] | Potency [6]

CC(Sc1ccccc1)C(=O)NNC(=O)c1csc(N2CCOCC2)n1 (centres undefined)
inactive: Potency [1] | Potency [2] | activation [3] 4.98% [at 17.1 µM, percent relative to cAMP agonist control] | Potency [4] | activity change, negative = inhibition [5] 1.84% [at 30.8 µM] | activation [6] 28.3% [at 30.8 µM]

Cc1ccc(S(=O)(=O)N2[C@@H](c3ccc(Br)cc3)C(C(=O)O)=CC[C@H]2c2ccc(Cl)cc2)cc1
inactive: Potency [2] | Potency [3] | Potency [4] | Potency [5] | Potency [6]
active: Potency [1] 75.7 µM

Cc1ccc2c(c1)c1c(c(=O)n(-c3cccc(Cl)c3)c(=O)n1C)n2C
inactive: Potency [1] | Potency [2] | Potency [3] | Potency [4] | Potency [5] | Potency [6]

CCOC(=O)c1ccc(-c2ccc(/C=C(\C#N)C(=O)Nc3c(C)cccc3Cl)o2)cc1
inactive: Potency [2] | Potency [3] | Potency [4] | Potency [5] | Potency [6]
active: Potency [1] 75.7 µM

O=C(c1ccc(CSCc2ccccc2F)o1)N1CCN(c2ccc(N3CCOCC3)nn2)CC1
inactive: Potency [1] | Potency [2] | activation [3] 3.73% [at 17.1 µM, percent relative to cAMP agonist control] | Potency [4] | activity change, negative = inhibition [5] -4.38% [at 30.8 µM] | activation [6] 14.5% [at 30.8 µM]
